Test systems include 786-0 renal; MALME-3M melanoma; MDA-MB-231 breast; SF-268 CNS; SF-295 CNS; UACC-257 melanoma; U251 CNS; PC-3 prostate; UACC-62 melanoma; SK-MEL-2 melanoma; SN12C renal; UO-31 renal; TK-10 renal; ACHN renal; A498 renal; OVCAR-5 ovarian; OVCAR-3 ovarian; HS 578T breast; NCI/ADR-RES ovarian; BT-549 breast.
Holding throughout (assay): NCI-60 one-dose screen, 48 h (100 = growth as untreated, 0 = no growth, -100 = all killed)
What all share (settings): 10 µM

For seven compounds, growth results are on record in PubChem BioAssay (NCI).

About 83,000 compounds went through this panel and 20% of them were active in at least one assay; those are over-represented in the sample as a whole.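 The endpoint reported here, percent growth, reads 100 for growth as untreated, 0 for no net growth and -100 for all cells dead.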 Values without a mark were called inactive. Activity calls are given as the source filed them. How the source made its calls: active means growth percent below 10; inactive means the rest.

Turning to `COc1cc(Nc2nc(O)c(/C=C3\C=Nc4ccccc43)s2)cc(OC)c1OC`, the growth with 786-0 renal is -73.1% (active); with MALME-3M melanoma, -30.1% (active); with MDA-MB-231 breast it was -40.7% (active); in the assay on SF-268 CNS, -38.2% (active); in the assay with SF-295 CNS, -73.4% (active); in the assay with UACC-257 melanoma, 4.51% (active). Also, the growth is -79.8% (active) in the assay on U251 CNS; -71.9% (active) in the assay with PC-3 prostate; -65.9% (active) in the assay on UACC-62 melanoma; -70.6% (active) in the assay with SK-MEL-2 melanoma; -88% (active) with SN12C renal; -48.9% (active) in the assay with UO-31 renal. Further, the growth with TK-10 renal is -35% (active); in the assay with ACHN renal it was -2.09% (active); with A498 renal, -76.1% (active); with OVCAR-5 ovarian it was -52.5% (active); in the assay on OVCAR-3 ovarian, -77% (active); in the assay with HS 578T breast, -20.2% (active). Further, the growth in the assay on NCI/ADR-RES ovarian was 11.4%; in the assay on BT-549 breast, -41.4% (active).

For the compound `COc1ccc(-n2c(SCC(=O)NNS(=O)(=O)c3ccccc3)nc3ccc(Cl)cc3c2=O)cc1`, the growth in the assay on 786-0 renal is 101%; in the assay with MALME-3M melanoma, 117%; in the assay on MDA-MB-231 breast, 89.3%; in the assay with SF-268 CNS, 102%; in the assay on SF-295 CNS it was 102%; with UACC-257 melanoma, 117%. Further, the growth in the assay on U251 CNS is 101%; in the assay on PC-3 prostate, 88.4%; in the assay on UACC-62 melanoma it was 77%; in the assay with SK-MEL-2 melanoma, 100%; in the assay on SN12C renal, 94.1%; in the assay on UO-31 renal it was 63.5%. Besides, the growth is 109% in the assay on TK-10 renal; -8.76% (active) with ACHN renal; 90% with A498 renal; 102% in the assay on OVCAR-5 ovarian; 105% in the assay on OVCAR-3 ovarian; 99.7% in the assay on HS 578T breast. Moreover, the growth in the assay with NCI/ADR-RES ovarian and in the assay with BT-549 breast was 105% throughout.

Turning to `O=C(CN1CCN(c2ncnc3c2cnn3-c2ccccc2)CC1)Nc1ccc(Cl)cc1`, the growth in the assay on 786-0 renal was 40.4%; with MALME-3M melanoma, -56.2% (active); in the assay with MDA-MB-231 breast, 63.3%; in the assay on SF-268 CNS, 44.3%; with SF-295 CNS, 80.3%; in the assay with UACC-257 melanoma, 49.9%. Moreover, the growth was 66.7% with U251 CNS; 38.8% with PC-3 prostate; 45.3% in the assay on UACC-62 melanoma; 34.2% with SK-MEL-2 melanoma; 46.6% in the assay on SN12C renal; -60.5% (active) in the assay on UO-31 renal. Also, the growth in the assay with TK-10 renal is 97.3%; in the assay on ACHN renal it was -80.7% (active); with A498 renal it was 78.7%; in the assay on OVCAR-5 ovarian, 85.6%; in the assay with OVCAR-3 ovarian, 51.8%; in the assay with HS 578T breast, 64.6%. Further, the growth in the assay with NCI/ADR-RES ovarian is 48%; in the assay on BT-549 breast, 39.1%.

On to `COc1ccc(NCc2cn(-c3ccc(C(=O)O)cc3)nc2-c2ccc(F)cc2)cc1C(F)(F)F`, for which the growth was 78.2% with 786-0 renal; 27.3% in the assay on MALME-3M melanoma; 82.6% with MDA-MB-231 breast; 53.8% in the assay with SF-268 CNS; 29.6% in the assay on SF-295 CNS; 64.9% with UACC-257 melanoma. Also, the growth in the assay on U251 CNS was 29.5%; with PC-3 prostate it was 36.3%; in the assay with UACC-62 melanoma it was 13.4%; in the assay with SK-MEL-2 melanoma it was -30.9% (active); with SN12C renal, 32.2%; in the assay on UO-31 renal, 35.9%. Besides, the growth is 95.7% with TK-10 renal; 43.1% in the assay with ACHN renal; 112% in the assay on A498 renal; 72.4% in the assay on OVCAR-5 ovarian; 53.4% in the assay with OVCAR-3 ovarian; 48.7% with HS 578T breast. The growth in the assay on NCI/ADR-RES ovarian was 64.4%; with BT-549 breast it was 33.2%.

For the compound `COc1ccc2[nH]cc(-c3nc(N)nnc3-c3cn(C)c4ncc(Br)cc34)c2c1`, the growth in the assay on 786-0 renal is 12.8%; with MALME-3M melanoma it was 28.7%; with MDA-MB-231 breast, 21%; in the assay with SF-268 CNS, 12.9%; in the assay with SF-295 CNS, 17%; with UACC-257 melanoma, 39%. In addition, the growth in the assay with U251 CNS is 5.39% (active); in the assay with PC-3 prostate it was 10.5%; in the assay on UACC-62 melanoma it was 14.2%; in the assay on SK-MEL-2 melanoma it was 36.2%; in the assay on SN12C renal it was 17.8%; with UO-31 renal, 3.12% (active). Moreover, the growth was 11% in the assay on TK-10 renal; 10.2% with ACHN renal; -21.6% (active) in the assay on A498 renal; 20.6% in the assay with OVCAR-5 ovarian; -0.754% (active) in the assay with OVCAR-3 ovarian; 28.2% in the assay with HS 578T breast. For the same compound, the growth was 12.5% in the assay with NCI/ADR-RES ovarian and -38.5% (active) with BT-549 breast.

`O=C(CN1CCN(c2ncnc3c2cnn3-c2ccccc2)CC1)Nc1ccc(Br)cc1`: the growth in the assay with 786-0 renal is -61.7% (active); in the assay with MALME-3M melanoma, -54.4% (active); in the assay on MDA-MB-231 breast, 66.7%; with SF-268 CNS, 58.8%; in the assay on SF-295 CNS, 83%; in the assay with UACC-257 melanoma it was 58.7%. For the same compound, the growth was 76.2% in the assay on U251 CNS; 49.1% in the assay with PC-3 prostate; 45.1% in the assay on UACC-62 melanoma; 29.9% with SK-MEL-2 melanoma; 39.1% with SN12C renal; -77% (active) in the assay on UO-31 renal. In addition, the growth in the assay on TK-10 renal is 121%; in the assay with ACHN renal it was -88.1% (active); with A498 renal it was 90.9%; in the assay with OVCAR-5 ovarian it was 78.2%; with OVCAR-3 ovarian it was 60.6%; in the assay with HS 578T breast, 70.7%. For the same compound, the results for the growth in the assay on NCI/ADR-RES ovarian and with BT-549 breast were 56.1% and 50%, respectively.

Regarding `COc1ccc(Cc2nn(CC(=O)N/N=C/c3ccc([N+](=O)[O-])cc3)c(=O)c3c(C)noc23)cc1`, the growth with 786-0 renal is 26.3%; with MALME-3M melanoma, 53%; in the assay with MDA-MB-231 breast, 61.2%; in the assay on SF-268 CNS, 77.7%; in the assay with SF-295 CNS, 92.7%; with UACC-257 melanoma, 92.8%. Also, the growth in the assay with U251 CNS is 24.4%; in the assay with PC-3 prostate, 69.8%; with UACC-62 melanoma, 73.9%; in the assay on SK-MEL-2 melanoma it was 99.1%; in the assay on SN12C renal it was 39%; with UO-31 renal, 63%. In addition, the growth in the assay with TK-10 renal was 101%; in the assay with ACHN renal, 47.7%; in the assay on A498 renal it was 111%; in the assay on OVCAR-5 ovarian, 90.2%; in the assay with OVCAR-3 ovarian it was 45.1%; in the assay on HS 578T breast, 48.8%. Besides, the results for the growth in the assay with NCI/ADR-RES ovarian and with BT-549 breast were 73.9% and 87.4%, respectively.
